The structures appear in SMILES notation. About 1,200 (0.4%) of roughly 300,000 compounds were called active. The sample holds actives, similar compounds and a random draw of the others, so the mix is not that of the screen. No stated cut-off is given here; in the data, active means activity change below about -75% (passing the limit was not always enough); inconclusive means no clear call, values can overlap the other calls.

This note sets out measurements from PubChem BioAssay AID2094 (Broad Institute, 2009).

The test can be described thus: Vibrio harveyi AI-2 quorum sensing modulators, primary screen, JMH597 strain, luminescence/OD600 ratio (AID 2094).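 Further: luminescence divided by OD600 gain over 9 h not by final OD600 alone.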 Conditions: Vibrio harveyi JMH597 AI-2 luminescence/OD600 ratio, 9 h; at 7.5 µM; hits give low values; 0 = neutral-control median; strain lacks LuxN and CqsS sensors.
For `Cc1cccc(C)c1N1CCN(S(=O)(=O)N2CCOCC2)CC1`, the activity change is 0.226% (inactive).

Regarding `O=C(/C=C/c1ccc2c(c1)OCO2)NCc1ccc(F)cc1`, the activity change was -82.8% (active).

Consider `O=C1COc2ccc(S(=O)(=O)NCCc3ccc(Cl)cc3)cc2N1`, for which the activity change was -21.2% (inactive).

With `CCc1ccc(C(=O)CSc2nnc(C)c(=O)[nH]2)cc1`, the activity change is 17.8% (inactive).

In the case of `Cc1ccccc1C(=O)N1CCN(c2ccc(NC(=O)c3cccs3)cc2)CC1`, the activity change was 11.9% (inactive).

Turning to `NC(=O)CN1CCCC1c1ccc2c(c1)OCCO2` (stereo unspecified), the activity change is 22.1% (inactive).

For the molecule `O=C(/C=C/c1ccco1)Nc1ccc(Oc2ccccc2)cc1`, the activity change was -83.2% (active).

On to `CCCCCCNCCn1cnc2c(N)ncnc21`, for which the activity change was 19.1% (inactive).

For the molecule `COc1ccc(CN2CCn3ncc(C(=O)Nc4ccc(Cl)cc4Cl)c3C2=O)cc1`, the activity change is 23.8% (inactive).

`NC(=O)c1ccc(-c2csnn2)cc1`: the activity change was -13% (inactive).

In the case of `O=C(Nc1nnc(C2COc3ccccc3O2)o1)c1ccc(F)cc1` (stereo unspecified), the activity change is -225% (active).

As for `Cc1c(CC(=O)N2CCN(C(=O)C3COc4ccccc4O3)CC2)c(=O)oc2c(O)c(O)ccc12` (stereo unspecified), the activity change was 10.9% (inactive).

Turning to `CCN(C(=O)COC(=O)C1CCN(S(=O)(=O)c2ccc(C)c(C)c2)CC1)C1CCS(=O)(=O)C1` (stereo unspecified), the activity change is -3.07% (inactive).

As to `C=CCSc1nsc(NC(=O)Nc2cccc(C(C)=O)c2)n1`, the activity change is -85% (active).

As to `O=C(Nc1cccnc1)c1cccc(S(=O)(=O)N2CCCC2)c1`, the activity change is 6.26% (inactive).

For `COc1ccc(N2CCN(S(=O)(=O)c3cc(Br)cnc3N)CC2)cc1`, the activity change was 15.8% (inactive).

With `O=C(Nc1ccccc1Cl)Nc1cccc2cccnc12`, the activity change was 24.3% (inactive).

With `CCOc1ccc(-n2c(SCC(=O)Nc3ccc(OC)cc3)nc3sc4c(c3c2=O)CCN(C)C4)cc1`, the activity change was 20.9% (inactive).

`O=C(Nc1ccc(F)c(Cl)c1)C1CCN(S(=O)(=O)c2cccnc2)CC1`: the activity change was -93.8% (active).

For the molecule `CCCc1ccc(OCCNC(=O)c2ccco2)cc1`, the activity change was -83.3% (active).

As to `Cc1ccc(-c2cc(C(=O)N3CCc4ccccc4C3)no2)cc1`, the activity change is 4.44% (inactive).

Consider `Cc1cc(C(=O)N/N=C/c2cc([N+](=O)[O-])cc(C)c2O)n[nH]1`, for which the activity change was -86.5% (active).

`O=C(NCc1cccc(CNC(=O)Nc2cccc(O)c2)c1)Nc1cccc(O)c1`: the activity change was 3.61% (inactive).

As for `CCOc1ccc(NC(=O)CC(Cc2ccc(Cl)cc2)C(=O)O)cc1` (stereo unspecified), the activity change was -20.6% (inactive).

Consider `CCc1cccc(NC(=O)CCCN2C(=O)C(c3ccccc3)Oc3cccnc32)c1` (stereo unspecified), for which the activity change is 34.6% (inactive).

Consider `CCOC(=O)c1nn(-c2cccc(C)c2)cc1C(=O)c1ccccc1`, for which the activity change is -88.4% (active).

As to `CN(C)S(=O)(=O)c1ccc(NC(=O)N2CCOCC2)cc1`, the activity change is 11.7% (inactive).

With `CSCCC(NC(=O)c1ccco1)C(=O)Nc1cc(C)ccn1` (stereo unspecified), the activity change was 30% (inactive).

Turning to `O=C(CC1SCCNC1=O)Nc1ccc(Cl)cc1` (stereo unspecified), the activity change was -15% (inactive).

Take `Cc1cc(C)nc(S/C=C/C(=O)c2ccccc2)n1`: the activity change is 4.08% (inactive).

Regarding `COCC(=O)N1CCCC(C(=O)c2ccc(C(F)(F)F)cc2)C1` (stereo unspecified), the activity change was 13.4% (inactive).

In the case of `Cc1ccc(C(=O)N2CCN(S(=O)(=O)N3CCOCC3)CC2)cc1`, the activity change was 14.3% (inactive).

For the molecule `CN(Cc1cnccn1)C(=O)c1cc(COc2cccc(C(F)(F)F)c2)on1`, the activity change is -92.5% (active).

Take `Cc1cccc(N2CCN(S(=O)(=O)c3ccc(-c4cc(C)no4)s3)CC2C)c1` (stereo unspecified): the activity change is 7.14% (inactive).

In the case of `CCc1ccc(-c2cc(C)no2)cc1S(=O)(=O)NCCc1ccc(S(N)(=O)=O)cc1`, the activity change is 9.18% (inactive).

Take `NC(=O)c1ccc(NC(=O)COC(=O)c2ccc([N+](=O)[O-])cc2)cc1`: the activity change was 17.8% (inactive).

Take `CCNC(=O)N1CCCC(C(=O)c2ccc(-c3ccccc3)cc2)C1` (stereo unspecified): the activity change is -9.07% (inactive).

As for `CCCNC(=O)c1ccc(N2CCC3(CC2)CC(c2cccc(Br)c2)=NO3)c(NC(=O)c2ccco2)c1`, the activity change is 20.3% (inactive).

Turning to `O=C(Cc1cccs1)Nc1ccc([N+](=O)[O-])cc1`, the activity change was 10.5% (inactive).

Regarding `O=C(CCC(=O)c1cccs1)Nc1nc2ccccc2s1`, the activity change was -87.3% (active).

For the molecule `Cc1ccc(Cc2nc(-c3cccc(C)c3)no2)cc1`, the activity change was -81.8% (active).

For `Cc1cc(C)c2nc(-c3cccnc3)cc(C(=O)Nc3ccc(S(=O)(=O)Nc4onc(C)c4C)cc3)c2c1`, the activity change was 39.3% (inactive).

Regarding `Cc1ccc(/C=C/C(=O)Nc2ccc([N+](=O)[O-])c(NC(=O)/C=C/c3ccc(C)o3)c2)o1`, the activity change is 34.4% (inactive).

Take `CCCNC(=S)N1CCC(NC(=O)C23CC4CC(CC(C4)C2)C3)CC1`: the activity change is 28.5% (inactive).

For the molecule `O=C(COc1ncnc2c(Cl)cc(Cl)cc12)N1CCN(S(=O)(=O)c2ccccc2)CC1`, the activity change was 8.92% (inactive).

As for `COc1ccc(/C(N)=N/OC(=O)CCCc2ccccc2)cc1`, the activity change was 749% (inactive).

Turning to `Cc1nn(CC(=O)Nc2ccc3c(c2)nc(CN2CCCCC2)n3C)c(=O)c2ccccc12`, the activity change was 18.4% (inactive).

For the molecule `COc1ccc(/C=C(\C#N)C(=O)OCC(=O)N(C)C2CCS(=O)(=O)C2)cc1` (stereo unspecified), the activity change was 22.6% (inactive).

Take `Cc1cc(C)cc(NC(=O)COC(=O)c2cc(C)oc2C)c1`: the activity change was -17% (inactive).

On to `C=CCO/N=C/C1=C(O)C(C(=O)OC)C(C)(C)CC1=O` (stereo unspecified), for which the activity change is 9.19% (inactive).

Consider `O=C(CC1NCCNC1=O)Nc1cc(Cl)cc(Cl)c1` (stereo unspecified), for which the activity change was 4.37% (inactive).

On to `COc1ccc(C2N=C(N)N=C(N)N2c2ccccc2)cc1OC` (stereo unspecified), for which the activity change is 19.2% (inactive).

`COc1ccc(CCC(=O)c2ccc(OC)cc2)cc1`: the activity change is -82.8% (active).

As for `O=C(NC1CCN(C(=S)Nc2ccc(Cl)cc2)CC1)C1CCCCC1`, the activity change was 16.7% (inactive).

Regarding `Cc1cccc(C(=O)OCC(=O)Nc2ccc(F)cc2)c1`, the activity change was -25.5% (inactive).

With `COC(=O)CSc1snnc1-c1ccc(Cl)c(Cl)c1`, the activity change is 9.65% (inactive).

For the molecule `O=C(Cc1ccc([N+](=O)[O-])cc1)Nc1ccc(C(=O)N2CCOCC2)cc1`, the activity change is 31% (inactive).

With `COc1cc(NC(=O)c2ccccc2NS(=O)(=O)c2ccc(Cl)s2)cc(OC)c1`, the activity change is 26.9% (inactive).

As for `COc1ccc(OCCC(=O)c2ccc(OC)cc2)cc1`, the activity change was 30.2% (inactive).

As for `Cc1cccnc1CC(C)NC(=O)c1cc(COc2cncc(Cl)c2)on1` (stereo unspecified), the activity change is 10.5% (inactive).

As for `CSCCC(NC(=O)COc1ccccc1)C(=O)OCC(=O)c1cc2ccccc2o1` (stereo unspecified), the activity change is 8.03% (inactive).
